PfM18AAP inh-1: blocks P. falciparum M18 aspartyl aminopeptidase. AID 1822. 1.2% of 290,000 active. recombinant PfM18AAP, H-Glu-NHMec fluorogenic cleavage. inhibition, % at 7.35 µM;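 active = inhibition above the campaign mean inhibition over all tested compounds plus 3 SD, cut at about 28% in these data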
Calb FLC: affects C. albicans growth with fluconazole; AID 1979; C. albicans CaCi-2 (fluconazole-resistant clinical isolate) + fluconazole, Alamar Blue growth, 48 h; 0.57% of 300,000 active; growth inhibition, % (concentration not given with the values);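 active = growth inhibition above about 58% in most replicates, limit read from the data, passing the limit was not always enough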;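 note: all wells also contain fluconazole at 8 µg/ml as a sub-toxic cotreatment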
CTSL1 counter-1: counter-screen for PFM18AAP inhibitors: inhibitors of F. hepatica cathepsin L1 | recombinant F. hepatica cathepsin L1, Z-Leu-Arg-MCA fluorescence | inhibition, % at 5.96 µM | 0.49% of 300,000 active | AID 1906;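 active = inhibition above the mean of all tested compounds plus 3 SD, set per screening campaign, cut at about 17% in these data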
Rin1-Abl PPI inh: human Rin1-Abl interaction inhibition. TR-FRET Rin1/Abl binding, biochemical. inhibition, % at 7.35 µM. 0.4% of 360,000 active. P00519+Q13671; in the data active = inhibition above about 5%, passing the limit was not always enough
PfM18AAP inh-2: PfM18AAP inhibition, confirmation | recombinant PfM18AAP, H-Glu-NHMec fluorogenic cleavage | 28% of 2,400 active | shares compounds with PfM18AAP inh-1 | inhibition, % at 7.35 µM | AID 2170;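 active = mean inhibition over replicate wells above the hit cutoff set for the earlier primary screen, cut at about 29% in these data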
CTSL1 counter-2: counter-screen for PFM18AAP inhibitors: confirmation of human cathepsin L inhibitors; 2,400 tested, under 10 active; inhibition, % at 5.96 µM; AID 2178; shares compounds with PfM18AAP inh-1; purified cathepsin L1, Z-Leu-Arg-MCA fluorescence;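 active = average inhibition across replicates above the hit cutoff set in the earlier primary screen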
Target sequence (P07711 whole entry, looked up): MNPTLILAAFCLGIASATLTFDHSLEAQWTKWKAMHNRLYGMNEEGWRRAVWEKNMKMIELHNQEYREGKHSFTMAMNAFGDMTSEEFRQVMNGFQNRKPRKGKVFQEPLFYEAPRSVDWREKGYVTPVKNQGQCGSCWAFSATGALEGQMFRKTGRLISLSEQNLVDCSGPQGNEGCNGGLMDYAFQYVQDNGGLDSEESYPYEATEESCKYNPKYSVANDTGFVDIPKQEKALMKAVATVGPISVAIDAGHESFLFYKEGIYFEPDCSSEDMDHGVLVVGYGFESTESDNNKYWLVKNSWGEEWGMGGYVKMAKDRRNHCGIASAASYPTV
A number is an active result; - = inactive; ? = inconclusive; . = no result shown. Sampled rows, rich in hits. Any-hit rate of the full collection: about 2.1%.

SMILES | PfM18AAP inh-1 | Calb FLC | CTSL1 counter-1 | Rin1-Abl PPI inh | PfM18AAP inh-2 | CTSL1 counter-2
CN(C)C(CNC(=O)c1ccccc1OCc1ccc(Cl)cc1)c1ccco1 (centres undefined) | . | - | - | - | . | .
O=C(c1ccc2ccccc2c1)C1CCCN(S(=O)(=O)c2cccnc2)C1 (centres undefined) | - | - | - | - | . | .
O=C1/C(=C\c2ccc(O)c(O)c2)N=C2CCCCCN12 | 65 | - | - | - | 56 | -
CC(C)(C)c1nnc(NC(=O)c2ccc3c(c2)OCO3)s1 | 43 | - | - | - | - | -
Oc1ccc(/C=N/N2CCN(C3c4ccccc4-c4ccccc43)CC2)cc1O | 50 | - | - | - | 36 | -
Cc1cc(C)n2nc(SCN3C(=O)c4ccccc4C3=O)nc2n1 | 77 | - | - | - | - | -
O=S(=O)(c1ccc(NC(=S)N/N=C/c2cccc(Oc3ccccc3)c2)cc1)N1CCOCC1 | - | - | - | - | . | .
O=S(=O)(NNC(=S)Nc1ccc(S(=O)(=O)Nc2ncccn2)cc1)c1ccc(Br)cc1 | 41 | - | - | - | - | -
CCOC(=O)NC1(NC(C)C)Oc2ccccc2O1 | 80 | - | - | - | - | -
CNC(=S)NNC(=O)c1cccs1 | 38 | - | - | - | - | -
COc1ccc(/C=N/Nc2ncnc(Cl)c2N)cc1OC | 35 | - | - | - | - | -
Cc1c(O)ccc(C(=O)CN2CCN(Cc3ccc4c(c3)OCO4)CC2)c1O | 93.3 | - | - | - | - | -
Cc1cc(C)cc(Nc2ccc(C(=O)O)cc2N)c1 | 41 | - | - | - | - | -
CN1/C(=C\C(=O)CSc2ncn[nH]2)C(C)(C)c2ccccc21 | 66 | - | - | - | - | -
Cc1ccc(CN2CCN(/N=C/c3ccc(O)c(O)c3)CC2)cc1 | 64 | - | - | - | 38 | -
COc1ccc(-n2c(-c3ccc(Br)cc3)c[n+]3c2CCC3)cc1 | - | - | - | - | . | .
O=C(CNC(=O)c1ccc(Br)cc1)NCC(=O)OCC(=O)c1ccc([N+](=O)[O-])cc1 | 37.7 | - | - | - | - | -
O=C(NNC(=O)c1ccc[nH]1)Nc1cc(Cl)cc(Cl)c1 | 50 | - | - | - | 29 | -
O=C(Nc1nnc(-c2ccc3c(c2)CCCC3)o1)C1COc2ccccc2O1 (centres undefined) | - | - | - | - | . | .
Cc1onc(-c2ccccc2Cl)c1C(=O)Nc1nnc(C(C)C)s1 | - | - | - | - | . | .
N/C(=N\C(=S)Nc1ccc2c(c1)OCO2)c1ccccc1 | . | . | . | - | . | .
Nc1nc(CN2CCCCCC2)nc(Nc2ccc(F)cc2)n1 | - | - | - | - | . | .
CNC(=S)/N=C(/Nc1ccccc1)c1ccccc1 | 44 | ? | - | - | - | -
Fc1cccc(C[n+]2csc3ccccc32)c1 | 34.2 | - | - | - | - | -
O=C(CCc1nnc2ccc(NCc3ccco3)nn12)Nc1ccccc1F | 48 | - | - | - | - | -
SMILES | PfM18AAP inh-1 | Calb FLC | CTSL1 counter-1 | Rin1-Abl PPI inh | PfM18AAP inh-2 | CTSL1 counter-2
CCOc1ccccc1C(=O)N/N=C/c1coc2ccc(Cl)cc2c1=O | 33 | - | . | - | - | -
Cc1cccc(-c2n[nH]c(=S)n2/N=C/C=C/c2ccco2)c1 | - | - | - | - | . | .
Cn1c(=O)[nH]c(=O)c2c1[nH]c(=S)n2Cc1ccc(Cl)cc1 | 48 | - | - | - | - | -
CCCCS(=O)(=O)Nc1ccc(Cc2ccncc2)cc1 | - | - | - | - | . | .
Cn1c(=O)n(Cc2ccccc2Cl)c2ccccc21 | - | - | - | - | . | .
COc1ccccc1NS(=O)(=O)c1cccc(C(=O)N/N=C(/C)c2ccc(-n3ccnc3)cc2)c1 | . | . | . | - | . | .
C/C(=N\Nc1ccc([N+](=O)[O-])cc1)c1ccc(N)cc1 | 33 | - | - | - | - | -
O=C(CSc1ncn[nH]1)c1cccc([N+](=O)[O-])c1 | 43 | ? | - | - | 38 | -
CCOc1ccc(CC(=O)N/N=C(\C)c2cccnc2)cc1 | - | - | . | - | . | .
Oc1ccc(/C=N/Nc2nccnc2Cl)c(O)c1 | 35 | - | - | - | - | -
CCOC(=O)NC1(Nc2ccc(C)cc2)Oc2ccccc2O1 | 58 | - | - | - | 60 | -
Cc1nc2sc(C(c3ccccc3)N3CCN(CCO)CC3)c(O)n2n1 (centres undefined) | . | - | - | - | . | .
O=C(C/C=N\OCc1ccc([N+](=O)[O-])cc1)Nc1ccccc1 | 33 | - | - | - | - | -
CC1(C)Cc2c(c(N3CCOCC3)nc3sc(C(=O)Nc4ccccc4)c(N)c23)CO1 | 37 | - | - | - | - | -
Cc1ccc(CN(C)C(=O)C2CCCN2C(=O)c2cccs2)o1 (centres undefined) | - | - | - | - | . | .
COc1ccc(S(=O)(=O)Nc2ccccc2C(=O)NC(C)(C)C)cc1OC | - | - | - | - | . | .
CCc1cccc(NC(=O)Cn2c(=O)oc3cc(S(=O)(=O)N4CCOCC4)ccc32)c1 | - | - | - | - | . | .
COC(=O)C(Cc1c[nH]c2ccccc12)NC(=O)c1cc(-c2ccc(OC)c(OC)c2)oc1C (centres undefined) | - | - | - | - | . | .
COc1ccc(N2C(=O)/C(=C/N(C)C)NC2=S)cc1 | 80 | - | - | - | 69 | -
CO/N=C/c1ccc(N2CCN(C(=O)c3ccc(Cl)cc3Cl)CC2)c([N+](=O)[O-])c1 | - | - | - | - | . | .
CCOC(=O)C1=CCN(S(=O)(=O)c2ccc(F)cc2)C1c1ccccc1 (centres undefined) | . | . | . | - | . | .
Cc1ccc(Nc2ccc(C(=O)O)cc2N)cc1 | 55 | - | - | . | - | -
O=C(NNC(=O)c1ccncc1)Nc1cc(Cl)ccc1Cl | . | . | . | - | . | .
COc1ccc(N2CCN(C(=O)/C=C/[C@H]3O[C@@H](n4ccc(=O)[nH]c4=O)[C@H](O)[C@@H]3O)CC2)cc1 | . | . | . | - | . | .
N#Cc1ccccc1OCC(=O)N1CC(=O)Nc2ccccc21 | . | . | . | - | . | .
SMILES | PfM18AAP inh-1 | Calb FLC | CTSL1 counter-1 | Rin1-Abl PPI inh | PfM18AAP inh-2 | CTSL1 counter-2
Cc1cc(N2CCOCC2)nc(SCC(=O)c2ccccc2)n1 | - | - | - | - | . | .
COc1cccc(/C=C2/C(=O)NN(c3ccccc3)C2=O)c1 | - | - | . | - | . | .
CCCOc1ccc(/C=C2/C(=O)ON=C2C)cc1OCC | 40 | - | - | - | 42 | -
COc1ccc(N2C(=O)CC(NNc3ncc(Cl)cc3Cl)C2=O)cc1 (centres undefined) | - | - | - | - | . | .
COc1cc(C2Nc3cccc4cccc(c34)N2)cc(OC)c1OC(C)=O | - | - | - | - | . | .
COc1ccc(-n2c(O)c(/C=N/Nc3nc(C)cc(C)n3)c3ccccc3c2=O)cc1OC | 34 | - | - | - | - | -
CC(C)(C)C(=O)C(Oc1cccc2nonc12)n1cncn1 (centres undefined) | 50 | - | - | - | - | -
O=C1c2ccccc2C(=O)c2c(O)c(O)cc(O)c21 | . | . | . | - | . | .
O=c1c(N2CCOCC2)coc2ccccc12 | - | - | - | - | . | .
Oc1cccc(Nc2c3ccccc3nc3ccccc23)c1 | 37 | - | - | - | - | -
COc1ccc(N2C(=O)C(Cl)=C(N3CCOCC3)C2=O)cc1 | 33 | - | - | - | - | 25

Screens as filed in PubChem BioAssay.
